Assay outcomes: PubChem, The Scripps Research Institute Molecular Screening Center
Compounds with a hit are over-represented: about 2.6% of the library has one in this group of screens.
SIAE inh: inhibitors of human sialic acid acetylesterase SIAE | Q9HAT2 | SIAE FP-Rh probe binding, fluorescence polarization | inhibition, % at 9.66 µM | 370,000 compounds, 0.69% hits | AID 1053197;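 active = inhibition above a cutoff: mean of compounds within the control limits plus 3 SD of those, cut at about 17% in these data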
Target sequence (Q9HAT2 whole entry, looked up): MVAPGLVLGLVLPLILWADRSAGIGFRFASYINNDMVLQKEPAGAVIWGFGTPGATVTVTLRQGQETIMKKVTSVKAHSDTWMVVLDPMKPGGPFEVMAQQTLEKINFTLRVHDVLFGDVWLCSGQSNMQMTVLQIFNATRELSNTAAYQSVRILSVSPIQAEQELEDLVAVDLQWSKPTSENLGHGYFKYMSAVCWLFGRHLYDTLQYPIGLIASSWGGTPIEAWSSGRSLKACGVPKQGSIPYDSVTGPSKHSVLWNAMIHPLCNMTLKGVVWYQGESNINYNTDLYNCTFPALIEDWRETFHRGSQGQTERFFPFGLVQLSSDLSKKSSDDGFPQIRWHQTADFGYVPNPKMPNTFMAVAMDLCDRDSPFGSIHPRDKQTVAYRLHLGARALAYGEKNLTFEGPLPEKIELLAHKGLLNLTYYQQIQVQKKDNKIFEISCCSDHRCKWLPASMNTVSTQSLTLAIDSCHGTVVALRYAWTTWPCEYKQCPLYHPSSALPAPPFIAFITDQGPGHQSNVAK
PAD4 FP inh: PAD4 (human) enzyme inhibition. Q9UM07. AID 485272. recombinant PAD4, RCA probe fluorescence polarization. inhibition, % at 6.36 µM. 330,000 compounds, 0.41% hits;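 active = percent inhibition above a cutoff equal to the mean of all tested compounds plus 3 SD, cut at about 15% in these data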
TCR CD3 inh: blocks the human TCR-CD3 interaction. TAMRA-labeled TCR probe fluorescence, biochemical. inhibition, % at 9.4 µM. 360,000 compounds, 0.37% hits; in the data active = inhibition above about 19%;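 note: recombinant mutant TCR 2C K166C tagged with TAMRA read by polarization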
PME-1 inh: blocks human protein phosphatase methylesterase 1 | recombinant PME-1, FP-Rh probe fluorescence polarization | Q9Y570 | 320,000 compounds, 0.53% hits | inhibition, % at 5.9 µM;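 active = inhibition above the campaign mean of all compounds plus 3 SD, cut at about 26% in these data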;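 note: competitive labeling of PME-1 active site by serine hydrolase directed probe; inhibitors block probe labeling so polarization falls and inhibition rises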
PRMT1 inh: inhibitors of human PRMT1; recombinant PRMT1, activity-based probe fluorescence polarization; inhibition, % at 2.79 µM; 370,000 compounds, 1.3% hits; AID 652257;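 active = inhibition above about 21% made by adding two undisclosed values, limit read from the data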
Fam108B counter: counter-screen for RBBP9 inhibitors: inhibitors of mouse Fam108B | inhibition, % at 9.51 µM | AID 1947 | recombinant Fam108B, FP-Rh probe fluorescence polarization | 300,000 compounds, 0.33% hits;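 active = inhibition above the screen mean inhibition plus 3 SD, computed separately per campaign, cut at about 18% in these data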;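 note: inhibitors lower polarization as less probe binds the enzyme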
Of the large screens only hits and unclear results are named; the others gave an inactive call.

Nc1c(C(=O)NCc2ccco2)c2nc3ccccc3nc2n1Cc1ccccc1	none
O=C(CNC(=O)OCc1ccccc1)NC(Cc1ccccc1)P(=O)(Oc1ccccc1)Oc1ccccc1 (stereo not given)	none (no result: PAD4 FP inh, TCR CD3 inh, PME-1 inh, Fam108B counter)
CC[C@H](C)[C@@H]1OC(=O)[C@H](C(C)C)N(C)C(=O)[C@H](C(C)C)NC(=O)[C@@H](C)[C@@H](CCCC#CBr)OC(=O)[C@H](C(C)C)N(C)C(=O)C2CCCN2C1=O (stereo not given in full)	none (no result: PAD4 FP inh, TCR CD3 inh, PME-1 inh, Fam108B counter)
Oc1ccccc1/C=N/NP(=S)(c1ccccc1)c1ccccc1	none
COc1ccc(C(=O)O)cc1OC	none (no result: PAD4 FP inh, PME-1 inh, Fam108B counter)
CO[C@H]([C@H](C)/C=C/N(C)C=O)[C@@H](C)C(=O)CC[C@H](C)[C@H](O)[C@H](C)[C@H]1OC(=O)/C=C/C(C)=C/[C@H](O)[C@H](OC)C[C@@H]2C=CC[C@@H](C[C@H](OC)[C@@H](CO)[C@@H](OC)C[C@@H](OC)[C@@H]1C)O2	none (no result: PAD4 FP inh, TCR CD3 inh, PME-1 inh, Fam108B counter)
Cc1ccccc1CCC[C@H](CC1CCCCC1)CN(C)C(=O)Oc1ccccc1	none (no result: PAD4 FP inh, TCR CD3 inh, PME-1 inh, Fam108B counter)
COc1cccc(OC)c1C1=NCC(=O)Nc2c1oc1ccc(Br)cc21	PME-1 inh 45.2
Nc1c(C(=O)NCc2ccco2)c2nc3ccccc3nc2n1CCN1CCOCC1	PME-1 inh 27.9
O=c1[nH]cc(N(CCCl)CCCl)c(=O)[nH]1	none (no result: PAD4 FP inh, TCR CD3 inh, PME-1 inh, Fam108B counter)
CCc1ccccc1NC(=O)CSc1nnc([C@@H](N)Cc2c[nH]c3ccccc23)o1	PRMT1 inh 23.9
CN1C[C@H](CO)C=C2c3cccc4[nH]cc(c34)C[C@H]21	PRMT1 inh 22.8
N#CC1c2ccccc2-n2nncc2CN1C(=O)c1ccc([N+](=O)[O-])o1 (stereo not given)	none (no result: PAD4 FP inh, TCR CD3 inh, PME-1 inh, Fam108B counter)
N=c1c2c(-c3ccccc3)c(-c3ccccc3)n(Cc3ccccc3)c2ncn1C1CCC(O)CC1 (stereo not given)	none (no result: PAD4 FP inh, TCR CD3 inh, PME-1 inh, Fam108B counter)
CN1C(=O)C(=Cc2ccccc2OCc2ccc(C(=O)O)cc2)C(=O)N(C)C1=O	none
CC(=O)N1c2ccccc2C(c2ccccc2)=NCC1C(=O)NCc1ccccc1 (stereo not given)	none (no result: PAD4 FP inh, TCR CD3 inh, PME-1 inh, Fam108B counter)
O=C(CN1CC=C(c2ccccc2)CC1)Nc1c(Cl)cccc1Cl	PME-1 inh 36.0
Brc1csc(N2CCNCC2)n1	none (no result: PAD4 FP inh, TCR CD3 inh, PME-1 inh, Fam108B counter)
C=CCN1CC[C@]23c4c5ccc(O)c4O[C@H]2C(=O)CC[C@@]3(O)[C@H]1C5	none
O=C(O)c1cc[c]([Hg][Cl])cc1	PAD4 FP inh 21.9 (no result: SIAE inh, TCR CD3 inh, PRMT1 inh)
O=C1NC(=O)N(c2ccccc2F)C(=O)/C1=C/c1ccc(Sc2nc3ccccc3[nH]2)o1	PRMT1 inh 25.0
Cc1ccc(NC(=O)CSc2nnc([C@@H](N)Cc3c[nH]c4ccccc34)o2)c(C)c1	none
O=C1NC(=O)N(c2ccccc2)C(=O)/C1=C/c1ccc(Sc2ccccc2)o1	none (no result: SIAE inh, TCR CD3 inh, PRMT1 inh)
COc1ccc2c3c([nH]c2c1)[C@H](C=C(C)C)N1C(=O)[C@@H]2CCCN2C(=O)[C@@H]1C3	none (no result: PAD4 FP inh, TCR CD3 inh, PME-1 inh, Fam108B counter)
O=c1[nH]c(=S)[nH]c(O)c1N=Nc1ccc(S(=O)(=O)N2CCc3ccccc32)cc1	PME-1 inh 36.1
COc1ccccc1N1C(=O)NC(=O)/C(=C/c2ccc([N+](=O)[O-])s2)C1=O	PRMT1 inh 26.7, Fam108B counter 24.5
NP(=O)(OCC(F)(F)F)Oc1cccc2ccccc12 (stereo not given)	none
COc1ccc(C2SCC(=O)Nc3c2c(C)nn3-c2ccccc2)cc1 (stereo not given)	PRMT1 inh 23.1
O=C(NC(Cc1ccccc1)P(=O)(O)Oc1ccccc1)OCc1ccccc1 (stereo not given)	none (no result: PAD4 FP inh, TCR CD3 inh, PME-1 inh, Fam108B counter)
CC(=O)c1cn(Cc2ccccc2C#N)c2ccccc12	none
CN(C)[C@@H]1C(=O)C(C(N)=O)=C(O)[C@@]2(O)C(=O)C3=C(O)c4c(O)ccc(Cl)c4[C@@](C)(O)[C@H]3C[C@@H]12	PRMT1 inh 24.2
c1cncc(-c2ccc3n2Cc2cnnn2-c2ccccc2-3)c1	none (no result: PAD4 FP inh, TCR CD3 inh, PME-1 inh, Fam108B counter)
O=c1[nH]c(=O)n(Cc2ccco2)c(O)c1C=NCc1ccc2c(c1)OCO2	PRMT1 inh 23.2
COC(=O)C1(N(C)c2ccccc2)CCN(Cc2ccccc2)CC1	none (no result: PAD4 FP inh, TCR CD3 inh, PME-1 inh, Fam108B counter)
C=CCN1CCc2cccc3c2[C@H]1Cc1ccc(O)c(O)c1-3	PRMT1 inh 40.1
O=[As](O)(O)c1ccc(N=Nc2ccc(O)cc2)cc1	none (no result: PAD4 FP inh, PME-1 inh, Fam108B counter)
CN1C(=O)[C@@]23C[C@]4(c5c[nH]c6ccccc56)c5ccccc5N(S(=O)(=O)c5ccccc5)[C@@H]4N2C(=O)[C@@H]1SS3	none (no result: PAD4 FP inh, TCR CD3 inh, PME-1 inh, Fam108B counter)
O=C(CN1C(=O)[C@@H](Cc2ccccc2)N=C(c2ccccc2)c2ccccc21)NC1CCCCC1	none (no result: PAD4 FP inh, TCR CD3 inh, PME-1 inh, Fam108B counter)
CN1C(=O)/C(=C/c2cccn2-c2ccc3ccccc3c2)C(=O)NC1=S	PRMT1 inh 43.8
COc1ccc(CN2C(=O)NC(=O)/C(=C\c3ccco3)C2=O)cc1	none
O=C1C(Cl)=CC(=Nc2ccc(O)cc2)C=C1Cl	SIAE inh 21.0, PRMT1 inh 21.9 (no result: Fam108B counter)
O=C1NC(=S)N(c2ccccc2)C(=O)C1C(c1ccncc1)C1C(=O)NC(=S)N(c2ccccc2)C1=O (stereo not given)	PRMT1 inh 28.2
Cc1ccc(S(=O)(=O)N2CCCCC2)cc1NC(=O)CN1CC=C(c2ccccc2)CC1	PME-1 inh 74.7
NP(=O)(Oc1ccccc1Cl)Oc1ccccc1Cl	PME-1 inh 97.7
Cc1ccc(CC2C(=O)N(C)C(=O)N(C)C2=O)s1	PRMT1 inh 21.2
N#CC1c2ccccc2-n2nncc2CN1C(=O)c1cccnc1 (stereo not given)	none (no result: PAD4 FP inh, TCR CD3 inh, PME-1 inh, Fam108B counter)
CN1c2ccc(Br)cc2[C@H]2NCC[C@H]2[C@H]1CO	none (no result: PAD4 FP inh, TCR CD3 inh, PME-1 inh, Fam108B counter)
Cc1ccc(OCCOc2cccc(C=C3C(=O)NC(=O)NC3=O)c2)cc1	PRMT1 inh 22.2
CC(C)C(=O)c1cn(Cc2ccccc2C#N)c2ccccc12	PME-1 inh 39.4
CNCCc1ccc(O)c(O)c1	PRMT1 inh 21.4
CN1C(=O)C(=Cc2ccccc2OCc2ccccc2Cl)C(=O)N(C)C1=O	PRMT1 inh 22.7
Oc1ccc(/C=N/NP(=S)(c2ccccc2)c2ccccc2)c(O)c1O	PME-1 inh 28.2
CCCOc1ccc(C(=O)NC(=S)N2C[C@H]3C[C@H](C2)c2cccc(=O)n2C3)cc1	PRMT1 inh 24.6
O=C1NC(=O)N(Cc2ccccc2)C(=O)/C1=C/C=C/c1ccco1	PRMT1 inh 23.4
O=C(CF)NC(Nc1cccc2cccnc12)C(Cl)(Cl)Cl (stereo not given)	PME-1 inh 36.3
O=C(CN1C(=O)[C@@H](Cc2c[nH]c3ccccc23)N=C(c2ccccc2)c2ccccc21)NC1CCCCC1	none (no result: PAD4 FP inh, TCR CD3 inh, PME-1 inh, Fam108B counter)
CCN(CC)c1ccc(N=Cc2c(O)[nH]c(=O)[nH]c2=O)cc1	PAD4 FP inh 26.0, PRMT1 inh 30.8
O=C(NC1CCCCC1)Oc1cc2oc(=O)sc2cc1Cl	PRMT1 inh 85.5
